35 compounds from PubChem BioAssay can be followed below.

Molecules are shown by their SMILES. Active and inactive are the calls of the source.

The nature of one assay: PSAC antagonists in infected red cells, primary screen, cell-based, P. falciparum Indochina, OD700, 18 h (AID 1157). As to conditions: P. falciparum Indochina infected erythrocytes, osmotic lysis OD700, 18 h; higher = more signal, called active from +8 up or from −8 down.
As for `CC1(C)[C@@H]2CC(C(O)C3C=CC4C(=O)N(c5ccccc5)C(=O)C4N3Nc3ccc([N+](=O)[O-])cc3)=C[C@H]1C2` (some centres undefined), the z-score was 1.56 (inactive).
In the case of `NC(=O)NCC#Cc1ccc2c(c1)[C@]1(C(=O)N2)[C@H](c2ccccc2OCCO)N2[C@H](c3ccccc3)[C@H](c3ccccc3)OC(=O)[C@H]2[C@@H]1C(=O)Nc1nc2ccccc2s1`, the z-score was 1.28 (inactive).
Still for that read-out and setting: under `COC(=O)C(CC#Cc1ccc2c(c1)[C@]1(C(=O)N2)[C@H](C(=O)Nc2nc3ccccc3s2)[C@H]2C(=O)O[C@H](c3ccccc3)[C@H](c3ccccc3)N2[C@@H]1c1ccc(O)cc1)C(=O)OC` stands 1.3 (inactive).
Still for that read-out and setting: as for `C=CCC(OC(C)=O)[C@@H]1[C@@H](N(Cc2ccc(-c3cccc(C(F)(F)F)c3)o2)C(=O)c2ccc(C)cc2)c2cc(OCCCO)ccc2N1C(=O)Cc1ccc2ccccc2c1` (some centres undefined), the figure is 0.825 (inactive); as for `O=C1O[C@H](c2ccccc2)[C@H](c2ccccc2)N2[C@H]1[C@@H](C(=O)N1CCCCCCC1)[C@]1(C(=O)Nc3ccc(C#CC4=CCCCC4)cc31)[C@H]2c1ccc(OCCO)cc1`, -1.25 (inactive); as for `CCCCCN1CC=CC23O[C@@H]4C=CCCOC(=O)C4[C@H]2C(=O)N(CCCCCO)[C@@H]3C1=O` (some centres undefined), 0.575 (inactive).
In the case of `COCCCNC(=O)[C@]1(CCC(=O)OC(C)(C)C)N=C(c2ccc(OCCCO)cc2)O[C@@H]1c1ccccc1CN=[N+]=[N-]`, the z-score was 1.13 (inactive).
On the same count and under the same terms, under `O=C1c2ccccc2[C@](Cc2ccccc2I)(C(=O)NCCN2CCOCC2)[C@H](c2ccc(CO)cc2)N1C1CCCCC1` stands 0.5 (inactive); under `COc1ccc([Si](C)(C)[C@H]2[C@H](CCO)O[C@@]3(C(=O)N(Cc4ccc(N(C=O)c5ccccc5)cc4)c4ccccc43)[C@@H]2C)cc1`, 1.87 (inactive).

The next assay is described as follows: modulators of S6 phosphorylation in cells, primary screen, cell-based, A549, cytoblot, luminescence, serum-stimulated (AID 1158).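 Note: serum-stimulated A549 lung adenocarcinoma cells; signal is phosphorylated S6 detected by cytoblot immunostaining with HRP secondary.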 As to conditions: A549 phospho-S6 cytoblot, 5 h, higher = more signal.
Regarding `O=C1C2C=CC(C(O)Cc3ccccc3)N(n3cnnc3)C2C(=O)N1Cc1ccccc1` (centres undefined), the z-score was -0.309.
Same read-out and setting: as for `CCCC[C@@H]1C[C@H]1[C@@H](NC(=O)c1ccco1)c1ccc(-c2ccccc2)cc1`, the figure is 1.28; as for `C[C@@]1([C@@H](NC(=O)c2ccc(-c3ccccc3)cc2)c2ccc(Cl)cc2)C[C@H]1C1CCCCC1`, -0.216; as for `COC(=O)c1c(CC[C@@H](CO)NC(=O)NCCn2cc(C3(O)CCCC3)nn2)oc(C(C)=O)c1C(=O)OC`, -0.359.
Same read-out and setting: as for `CC1(C)C2C=C(C(O)C3C=CC4C(=O)NC(=O)C4N3Nc3ccc(Cl)cc3Cl)C[C@@H]1C2` (some centres undefined), the figure is -1.38; as for `NC(=O)NCC#Cc1ccc2c(c1)[C@]1(C(=O)N2)[C@H](C(=O)Nc2nc3ccccc3s2)[C@H]2C(=O)O[C@H](c3ccccc3)[C@H](c3ccccc3)N2[C@@H]1c1ccccc1OCCO`, 1.76.
The same measure, in the same setting: as for `COC(=O)[C@@]1(Cc2ccc(F)cc2)[C@H]2c3cc(C(=O)N(C)C)n(Cc4cc(F)c(F)c(F)c4)c3C[C@H]2CN1C(=O)c1ccccc1`, the figure is -0.359; as for `[N-]=[N+]=NCc1ccccc1[C@@H]1OC(c2ccc(OCCCO)cc2)=N[C@]1(Cc1ccccc1)C(=O)NCC(O)CO` (some centres undefined), -0.319.
For the compound `COc1cc2c(cc1OC)CN(C(=O)[C@@H]1[C@H]3C(=O)O[C@H](c4ccccc4)[C@H](c4ccccc4)N3[C@H](c3ccc(O)cc3)[C@@]13C(=O)Nc1ccccc13)CC2`, the z-score turned out to be 2.99.
Regarding `[N-]=[N+]=Nc1ccccc1[C@H]1OC(c2ccc(OCCCO)cc2)=N[C@@]1(CCS(=O)(=O)c1ccccc1)C(=O)NCC(O)CO` (some centres undefined), the z-score was -0.235.
Same read-out and setting: as for `O=C1NC(=O)C2C1C=CC(C(O)c1cccs1)N2Nc1ccc(Cl)cc1Cl` (centres undefined), the figure is -0.27.
The compound `C=CCNC(=O)[C@H]1[C@@H]2C(=O)O[C@@H](c3ccccc3)[C@@H](c3ccccc3)N2[C@@H](c2ccccc2OCCO)[C@]12C(=O)Nc1ccc(C#CCCO)cc12` yielded a z-score of 0.0418.
The compound `CC(C)C(CO)N1C(=O)[C@@H]2C3C(=O)OCCC/C=C\[C@H]3OC23C=CCN(CCN2CCOCC2)C(=O)[C@@H]13` (some centres undefined) had a z-score of -0.158.
The same measure, in the same setting: under `CC(=O)n1cc(C(O)C2C=CC3C(=O)N(c4ccccc4)C(=O)C3N2Nc2ccc([N+](=O)[O-])cc2)c2ccccc21` (centres undefined) stands -0.75; under `CCOC(=O)C[C@H]1[C@H](OC(=O)c2ccc(C(=O)c3ccccc3)cc2)[C@@H](NC(=O)c2ccc3ccccc3n2)c2cc(OCCCO)ccc2N1C(=O)c1ccccc1`, -0.322; under `COc1ccc(C#Cc2ccc3c(c2)[C@]2(C(=O)N3)[C@H](C(=O)NC[C@H](O)c3ccccc3)[C@H]3C(=O)O[C@H](c4ccccc4)[C@H](c4ccccc4)N3[C@@H]2c2ccc(O)cc2)cc1`, -0.434.
In turn, `N#Cc1ccc(NN2C(C(O)C(c3ccccc3)c3ccccc3)C=CC3C(=O)N(c4ccccc4)C(=O)C32)cc1` (centres undefined) returned a z-score of 0.151.
Consider `Cc1ccccc1C(O)C1C=CC2C(=O)N(c3ccccc3)C(=O)C2N1Nc1ccc(C(C)C)cc1` (centres undefined), for which the z-score was -0.405.
For `CO[C@H]1O[C@H](CO)[C@@H](OC(=O)Nc2cccc(F)c2)[C@H](OC(=O)Nc2ccccc2)[C@@H]1OC(=O)Nc1ccccc1`, the z-score was 0.646.
With `C=CCOC(=O)[C@H]1[C@@H]2C(=O)O[C@@H](c3ccccc3)[C@@H](c3ccccc3)N2[C@@H](c2ccc(OCCOC(=O)[C@H]3C[C@H]4C(=O)N[C@@H](CCCCNC(C)=O)C(=O)N4[C@H]3c3ccc(O)cc3)cc2)[C@]12C(=O)Nc1ccc(I)cc12`, the z-score was -0.635.
Consider `Cc1nc2cc(Br)ccc2c(=O)o1`, for which the z-score was 0.472.
The same measure, in the same setting: under `CCCC[C@H]1OB(O)C[C@H]2C1=C(COC)Cn1c(=O)n(-c3ccccc3)c(=O)n12` stands 0.385.
Turning to `COc1ccc([Si](C)(C)[C@@H]2[C@@H](CCO)O[C@]3(C(=O)N(Cc4ccc(N(C=O)c5ccccc5)cc4)c4ccccc43)[C@H]2C)cc1`, the z-score stood at 0.257.
The same measure, in the same setting: as for `CC(C)[Si](C#Cc1ccc(Oc2ccccc2)cc1)(O[Si](C#Cc1ccc(Oc2ccccc2)cc1)(C(C)C)C(C)C)C(C)C`, the figure is 0.335; as for `CN1C=C(C(=O)OCCS(C)(=O)=O)C(C(=O)OCCS(C)(=O)=O)=CC(c2ccc(CO)cc2)=CC1C1CC1` (centres undefined), 0.116.
The same measure, in the same setting: under `COc1ccc(CCNC(=O)[C@@]2(Sc3ccc(C)cc3)CC(=O)N(C(C)C)[C@@H]2c2ccc(CO)cc2I)cc1` stands 0.394.
The compound `CC1(C)[C@@H]2CC(C(O)C3C=CC4C(=O)N(c5ccccc5)C(=O)C4N3Nc3ccc([N+](=O)[O-])cc3)=C[C@H]1C2` (some centres undefined) displayed a z-score of -0.539.
Turning to `NC(=O)NCC#Cc1ccc2c(c1)[C@]1(C(=O)N2)[C@H](c2ccccc2OCCO)N2[C@H](c3ccccc3)[C@H](c3ccccc3)OC(=O)[C@H]2[C@@H]1C(=O)Nc1nc2ccccc2s1`, the z-score is -0.0906.
Still for that read-out and setting: as for `COC(=O)C(CC#Cc1ccc2c(c1)[C@]1(C(=O)N2)[C@H](C(=O)Nc2nc3ccccc3s2)[C@H]2C(=O)O[C@H](c3ccccc3)[C@H](c3ccccc3)N2[C@@H]1c1ccc(O)cc1)C(=O)OC`, the figure is 0.0065; as for `C=CCC(OC(C)=O)[C@@H]1[C@@H](N(Cc2ccc(-c3cccc(C(F)(F)F)c3)o2)C(=O)c2ccc(C)cc2)c2cc(OCCCO)ccc2N1C(=O)Cc1ccc2ccccc2c1` (some centres undefined), 0.533.
The same measure, in the same setting: under `O=C1O[C@H](c2ccccc2)[C@H](c2ccccc2)N2[C@H]1[C@@H](C(=O)N1CCCCCCC1)[C@]1(C(=O)Nc3ccc(C#CC4=CCCCC4)cc31)[C@H]2c1ccc(OCCO)cc1` stands 2.85; under `CCCCCN1CC=CC23O[C@@H]4C=CCCOC(=O)C4[C@H]2C(=O)N(CCCCCO)[C@@H]3C1=O` (some centres undefined), 0.708; under `COCCCNC(=O)[C@]1(CCC(=O)OC(C)(C)C)N=C(c2ccc(OCCCO)cc2)O[C@@H]1c1ccccc1CN=[N+]=[N-]`, -0.0406.
On the same count and under the same terms, under `O=C1c2ccccc2[C@](Cc2ccccc2I)(C(=O)NCCN2CCOCC2)[C@H](c2ccc(CO)cc2)N1C1CCCCC1` stands -0.164; under `COc1ccc([Si](C)(C)[C@H]2[C@H](CCO)O[C@@]3(C(=O)N(Cc4ccc(N(C=O)c5ccccc5)cc4)c4ccccc43)[C@@H]2C)cc1`, 0.788.
